PubChem BioAssay (Tox21)
Records with an inconclusive call do not appear. Entries that show only a call come without a potency. Some compounds were tested as several samples or in several runs, with calls that do not always agree. Active and inactive are the calls of the source. The call rests on the fitted dose curve.

Experiment: qHTS assay to identify small molecule agonists of the NFkB signaling pathway - cell viability counter screen (AID 1159515); further: nearly all actives have a fitted effect of over 55% in size
Conditions: NFkB-bla ME-180 viability, CellTiter-Glo luminescence, 5 h; series mostly up to 61 µM
Description: National Center for Advancing Translational Sciences [NCATS]
NIH Chemical Genomics Center [NCGC]
U.S. Environmental Protection Agency [EPA]
National Institutes of Environmental Health Sciences [NIEHS]
National Toxicology Program [NTP]
U.S. Food and Drug Administration [FDA]
Transcription factors and their stimulated target gene expression play pivotal roles across many cellular processes including responses to environmental stimuli. Proper regulation of associated pathways is critical to maintain cell health and function. Constitutive activation of transcription factor pathways has been implicated in tumors as it may block cellular functions such as apoptosis and lead to invasion and metastasis. One important transcription factor that stimulates gene expression in response to cytokines, UV radiation, and other stimuli is nuclear factor-kappa B (NFkB). To measure activation of the NFkB pathway, the CellSensor NFkB-bla ME-180 cell line (Life Technologies, Carlsbad, CA) that stably expresses beta-lactamase reporter gene under the regulation of a NF-kB response element was used. This assay allows measurement of the NFkB pathway activity induced by compounds in a ME-180 cell line. This system quantitates NF-kB activity using a FRET-based assay system where beta-lactamase expression disrupts FRET, allowing for fluorescent measurement of activity. This cell line has been used to screen the Tox21 10K compound library and to identify compounds that induce the NFkB pathway activity. The cytotoxicity of the Tox21 compound library against the NFkB-bla ME-180 cell line was tested in parallel by measuring cell viability using the CellTiter-Glo assay in the same wells.
Tox21 Assay Protocol Summary:
NFkB-bla ME-180 cells were dispensed at 2,000 cells/6 uL of assay medium per well into black wall/clear-bottom 1536-well plates using a Multidrop Combi (ThermoFisher Scientific, Waltham, MA) dispenser. After the assay plates were incubated at 37 C and 5% CO2 for an overnight, 23 nL of compounds dissolved in DMSO, positive controls or DMSO only was transferred to the assay plate by a Pintool station (Kalypsys, San Diego, CA). The assay plates were incubated at 37 C and 5% CO2 for 5 hr. One uL of LiveBLAzer B/G FRET substrate (Life Technologies) was added using a Flying Reagent Dispenser (Aurora Discovery, San Diego, CA) and the plates were incubated at room temperature for 1.5 hr. Fluorescence intensity (405 nm excitation, 460 nm and 530 nm emissions) was measured using an Envision plate reader (PerkinElmer, Shelton, CT). For cytotoxicity, 3 ul/well of CellTiter-Glo reagent was added into the assay plates using an FRD. After 30 min incubation at room temperature, the luminescence intensity was measured using a ViewLux plate reader (PerkinElmer).
Potency means the concentration at half of the fitted maximal effect.

| Structure (SMILES) | Potency |
| --- | --- |
| Nc1cc([N+](=O)[O-])ccc1C(=O)O | inactive |
| COc1cc([C@H]2Oc3cc([C@H]4Oc5cc(O)cc(O)c5C(=O)[C@@H]4O)ccc3O[C@@H]2CO)ccc1O | inactive |
| Cc1ccc(/C(=C\CN2CCCC2)c2ccccn2)cc1 | inactive |
| O=C(O)COCCN1CCN(C(c2ccccc2)c2ccc(Cl)cc2)CC1 (stereo not given) | inactive |
| CC(=O)OC(C)C | inactive |
| CC1(C)O[C@@H]2C[C@H]3[C@@H]4C[C@H](F)C5=CC(=O)C=C[C@]5(C)[C@@]4(F)[C@@H](O)C[C@]3(C)[C@]2(C(=O)CO)O1 | inactive |
| CC(=O)[C@@]1(O)CC[C@H]2[C@@H]3C[C@H](C)C4=CC(=O)C=C[C@]4(C)[C@@]3(F)[C@@H](O)C[C@@]21C | inactive |
| C=CCNCC=C | inactive |
| Cc1ccc(C(C)(C)C)c(O)c1 | inactive |
| CCOC(=O)C(C)Oc1ccc(Oc2cnc3cc(Cl)ccc3n2)cc1 (stereo not given) | inactive |
| CC(C)(C)c1cccc(C(C)(C)C)c1O | inactive |
| C[C@]12CC[C@@H]3c4ccc(O)cc4CC[C@H]3[C@@H]1CC[C@H]2O | inactive |
| c1ccc2cc3ccccc3cc2c1 | inactive |
| COCCOCCOCCO | inactive |
| IC(I)I | inactive |
| [O-]/[N+](=N\O)c1ccccc1 | inactive |
| Brc1nc2ccccc2s1 | inactive |
| CN(C)/N=N/c1nc[nH]c1C(N)=O | inactive |
| O=C(O)c1ccc(O)cc1 | inactive |
| CC(=O)[C@H]1CC[C@H]2[C@@H]3CC=C4C[C@@H](O)CC[C@]4(C)[C@H]3CC[C@]12C | inactive |

| Structure (SMILES) | Potency |
| --- | --- |
| COc1ccc(-c2coc3cc(O)cc(O)c3c2=O)cc1 | inactive |
| CC1(C)C(C=C(Cl)Cl)C1C(=O)OCc1cccc(Oc2ccccc2)c1 (stereo not given) | inactive |
| Cc1ccc(S(=O)(=O)O)cc1C | inactive |
| CC/C=C\C/C=C\C/C=C\CCCCCCCC(=O)O | inactive |
| CC(=O)Oc1c(C)c(C)c2c(c1C)CC[C@@](C)(CCC[C@H](C)CCC[C@H](C)CCCC(C)C)O2 | inactive |
| c1ccc2c(c1)ccc1cc3c(ccc4ccccc43)cc12 | inactive |
| CCCCCC1C(=O)CCC1CC(=O)OC (stereo not given) | inactive |
| CCc1cccc2c3c([nH]c12)C(CC)(CC(=O)O)OCC3 (stereo not given) | inactive |
| CCCCCC=O | inactive |
| CC1(C)OC(=O)NC1=O | inactive |
| CCC(=O)O[C@H]1[C@H](O[C@@H]2[C@@H](C)[C@H](O[C@H]3C[C@@](C)(OC)[C@@H](O)[C@H](C)O3)[C@@H](C)C(=O)O[C@H](CC)[C@@](C)(O)[C@H](O)[C@@H](C)C(=O)[C@H](C)C[C@@]2(C)O)O[C@H](C)C[C@@H]1N(C)C | 36.4 µM (active) and inactive |
| NCCS(=O)(=O)O | inactive |
| CC1(C)NC(=O)N(c2ccc([N+](=O)[O-])c(C(F)(F)F)c2)C1=O | inactive |
| O=C(O)CCCC(=O)O | inactive |
| C=C[C@H]1CN2CC[C@H]1C[C@@H]2[C@@H](O)c1ccnc2ccc(OC)cc12 | inactive |
| Oc1ccc(C(c2ccc(O)cc2)C(Cl)(Cl)Cl)cc1 | inactive |
| Nc1ccc2c(c1)C(=O)c1ccccc1C2=O | inactive |
| CC(=O)Nc1ccc2c(c1)Cc1cc(NC(C)=O)ccc1-2 | inactive |
| CC[C@]12CCCN3CCc4c(n(c5ccccc45)[C@@](O)(C(=O)OC)C1)[C@@H]32 | inactive |
| COC(=O)c1ccc(C)cc1 | inactive |
